Drawing on PubChem BioAssay, this text covers outcome and potentiation for eight compounds.

For some assays here: Potency and affinity values are given separately. Activity calls are given as the source filed them.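 The calls were made as follows, unless noted: active = membrane potential signal rise above negative control mean plus 3 SD in both duplicates, also active in the earlier TRPC4 screen; inactive = the rest.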

Assay [1] concerns TRPC4 beta (transient receptor potential cation channel C4), mouse. Put plainly: activators of mouse TRPC4 channel, confirmation, cell-based, Fluo4 calcium, HEK293 TRPC4beta/mu-opioid, duplicates, 10 µM (AID 2426;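 active = fluorescence ratio normalized to control raised more than 50% in primary screen plus both repeat runs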). Particulars: Fluo4 calcium fluorescence, at 10 µM; stronger effect = higher value.
The test system of assay [2] is transient receptor potential cation channel C4 beta (TRPC4), mouse. The assay can be described thus: activators of mouse TRPC4 channel, confirmation, cell-based, second round, Fluo4, HEK293 TRPC4beta/mu-opioid, 1 µM (AID 2461;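 active = primary screen active and over 50% activation in each of two duplicate runs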). As to conditions: Fluo4 calcium fluorescence, at 1 µM; stronger effect = higher value.
In assay [3] the test system is TRPC4 (transient receptor potential cation channel C4 beta), mouse. The assay can be described thus: positive allosteric modulators of mouse TRPC4, confirmation, cell-based, second round, Fluo-4, HEK293 TRPC4beta/mu-opioid, 1 µM (AID 2554;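 active = primary screen hit whose fluorescence ratio, in both repeats, exceeds the weak agonist control mean by 3 SD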). Particulars: DAMGO EC20, Fluo-4 calcium flux, at 1 µM; stronger effect = higher value. (Calcium assays in cells follow changes in intracellular calcium, usually with a dye or a luminescent sensor.)

The test system of assay [4] is TRPC4 beta (transient receptor potential cation channel C4), mouse. Put plainly: positive allosteric modulators of mouse TRPC4, confirmation, cell-based, Fluo-4, HEK293 TRPC4beta/mu-opioid (AID 2555;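 active = primary screen hit whose calcium fluorescence ratio, in both repeats, exceeds the weak agonist control mean by 3 SD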). As to conditions: DAMGO EC20, Fluo-4 calcium flux, at 10 µM; stronger effect = higher value.
Assay [5] addresses Short transient receptor potential channel 4 (Mus musculus) (UniProt Q9QUQ5). Put plainly: inhibitors of mouse TRPC4 channel, confirmation, cell-based, Fluo4, HEK293 TRPC4beta/mu-opioid (AID 2636;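 active = calcium signal cut by more than 3 SD below the full-agonist control yet still positive, in both repeats and the earlier primary screen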). Particulars: DAMGO, Fluo4 calcium flux, at 10 µM; stronger effect = higher value.
For assay [6] the target is unchanged. Put plainly: inhibitors of mouse TRPC4 channel, confirmation, cell-based, second round, Fluo4, HEK293 TRPC4beta/mu-opioid, 1 µM (AID 2637;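 active = calcium signal ratio cut to more than 3 SD under the fully stimulated control mean yet still positive, in both repeats and the primary screen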). Particulars: Fluo4 calcium flux, DAMGO, at 1 µM; stronger effect = higher value.
For assay [7] the target is unchanged. Put plainly: mouse TRPC4 channel activators, dose response, cell-based, HEK293 TRPC4/mu-opioid, Fluo-4 calcium (AID 434937;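 active = primary screen activator hit with a dose response curve and TRPC4 channel activation at any tested dose; inactive = no activation, no dose response, or not a primary hit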).
Assay [8] shares this target. Put plainly: mouse TRPC4 channel inhibitors, dose response, cell-based, HEK293 TRPC4/mu-opioid, Fluo-4 calcium (AID 434942;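 active = primary screen inhibitor hit that blocks the TRPC4 channel at some tested dose, yielding a dose curve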).
The target of assay [9] is Short transient receptor potential channel 6 (Mus musculus) (UniProt Q61143). The assay can be described thus: inhibition of mouse TRPC6 channel, confirmation, selectivity assay for TRPC4 inhibitor project, cell-based, HEK293, membrane potential dye, duplicate (AID 434948;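 active = active in primary screen and both duplicates, each dropping signal beyond three positive-control SD with fluorescence still positive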). As to conditions: HEK293 TRPC6, membrane potential dye fluorescence, at 10 µM, stimulated with maximal-effect acetylcholine; stronger effect = higher value.

For assay [10] the target is unchanged. Put plainly: activation of mouse TRPC6 channel, confirmation, selectivity assay for TRPC4 activator project, cell-based, HEK293, membrane potential dye, duplicate (AID 434950). As to conditions: HEK293 TRPC6, membrane potential fluorescence, at 10 µM; stronger effect = higher value.
Assay [11] shares this target. Put plainly: TRPC6 potentiation by TRPC4 potentiator hits, confirmation, selectivity assay for TRPC4 potentiator project, HEK293 cells, membrane potential dye, duplicate (AID 434952;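 active = compound raising the membrane signal above positive-control mean plus 3 SD in both repeats, and a primary screen hit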). Particulars: HEK293 TRPC6, membrane potential dye fluorescence, at 10 µM, maximal acetylcholine added after compound; stronger effect = higher value.
Assay [12] addresses Short transient receptor potential channel 4 (Mus musculus) (UniProt Q9QUQ5). Put plainly: calcium flux activators in TRPC4/5HT1a cells, counter-screen for TRPC4 activator project, cell-based, second counter screen, HEK293 TRPC4/5HT1a, Fluo-4 (AID 434977;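 active = calcium signal rise above buffer-control mean plus 5 SD in both duplicates, and also a hit in the primary screen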). Particulars: Fluo-4 calcium flux, at 10 µM; stronger effect = higher value.
Assay [13] in a line: calcium flux inhibitors in TRPC4/5HT1a cells, confirmation, counter-screen for TRPC4 inhibitor project, cell-based, second counter screen, HEK293 TRPC4/5HT1a, Fluo-4 (AID 434978;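 active = primary screen active whose calcium signal fell more than 3 SD beyond the full-serotonin control mean in both duplicate plates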;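 also: serotonin given first at submaximal then at maximal dose after compound preincubation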). As to conditions: Fluo-4 calcium flux, at 10 µM, serotonin added to trigger calcium flux; stronger effect = higher value.
The test system of assay [14] is TRPC4 (mouse), co-expressed with 5HT1a in HEK293. Put plainly: calcium flux potentiators in TRPC4/5HT1a cells, confirmation, counter-screen for TRPC4 potentiator project, cell-based, second counter screen, HEK293 TRPC4/5HT1a, Fluo-4 (AID 434979;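 active = signal rise over 3 SD above mean of control wells given weak agonist, in both repeats and first screen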). As to conditions: Fluo-4 calcium flux, at 10 µM, serotonin added at its EC20 dose; stronger effect = higher value.
The nature of assay [15]: calcium flux activation in mu-opioid HEK293 cells, confirmation, counter-screen for TRPC4 activator project, cell-based, HEK293 mu-opioid receptor line (AID 449723;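 active = hit in primary screen, with calcium signal over 5 SD above buffer well mean in both duplicates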;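 also: counter screen cells carry the mu-opioid receptor alone and lack TRPC4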). Particulars: Fluo-4 calcium fluorescence, at 10 µM; stronger effect = higher value.
A short description of assay [16]: calcium flux enhancement in mu-opioid HEK293 cells, confirmation, counter-screen for TRPC4 allosteric potentiator project, cell-based, HEK293 mu-opioid receptor line (AID 449724;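 active = calcium signal rise more than 3 SD above the low-dose agonist control mean, in both duplicate plates and the primary screen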;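 also: HEK293 cells carrying mu-opioid receptor only with no TRPC4 channel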). Particulars: Fluo-4 calcium flux, at 10 µM, compound added before EC20 DAMGO stimulus; stronger effect = higher value.

Short transient receptor potential channel 4 (Mus musculus), sequence (Q9QUQ5 whole entry, looked up): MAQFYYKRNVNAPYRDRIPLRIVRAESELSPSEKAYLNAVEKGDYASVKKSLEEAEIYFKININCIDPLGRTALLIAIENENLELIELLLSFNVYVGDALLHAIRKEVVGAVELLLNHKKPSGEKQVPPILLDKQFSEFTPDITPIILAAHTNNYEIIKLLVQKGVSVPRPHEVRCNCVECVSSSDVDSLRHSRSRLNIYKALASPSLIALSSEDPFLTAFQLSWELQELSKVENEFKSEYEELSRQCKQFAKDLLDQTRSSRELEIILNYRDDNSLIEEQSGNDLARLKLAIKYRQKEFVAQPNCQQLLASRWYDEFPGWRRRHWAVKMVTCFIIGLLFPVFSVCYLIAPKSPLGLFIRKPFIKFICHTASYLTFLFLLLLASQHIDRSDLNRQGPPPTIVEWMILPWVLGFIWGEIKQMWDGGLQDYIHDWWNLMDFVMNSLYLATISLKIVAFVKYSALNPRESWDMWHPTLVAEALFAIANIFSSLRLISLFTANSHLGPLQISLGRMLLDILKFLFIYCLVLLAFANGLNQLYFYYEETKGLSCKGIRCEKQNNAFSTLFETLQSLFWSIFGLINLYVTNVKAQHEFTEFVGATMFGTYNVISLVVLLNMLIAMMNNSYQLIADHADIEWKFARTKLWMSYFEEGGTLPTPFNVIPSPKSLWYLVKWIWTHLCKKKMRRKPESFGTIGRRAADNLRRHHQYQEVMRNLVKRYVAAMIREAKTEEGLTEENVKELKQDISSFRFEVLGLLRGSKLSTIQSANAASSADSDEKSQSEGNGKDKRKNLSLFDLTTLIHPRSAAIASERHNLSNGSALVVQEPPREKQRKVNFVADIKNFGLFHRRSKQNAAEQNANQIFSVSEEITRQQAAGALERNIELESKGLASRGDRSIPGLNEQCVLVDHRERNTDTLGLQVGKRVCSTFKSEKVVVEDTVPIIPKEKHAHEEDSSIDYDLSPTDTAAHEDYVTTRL
Short transient receptor potential channel 6 (Mus musculus), sequence (Q61143 whole entry, looked up): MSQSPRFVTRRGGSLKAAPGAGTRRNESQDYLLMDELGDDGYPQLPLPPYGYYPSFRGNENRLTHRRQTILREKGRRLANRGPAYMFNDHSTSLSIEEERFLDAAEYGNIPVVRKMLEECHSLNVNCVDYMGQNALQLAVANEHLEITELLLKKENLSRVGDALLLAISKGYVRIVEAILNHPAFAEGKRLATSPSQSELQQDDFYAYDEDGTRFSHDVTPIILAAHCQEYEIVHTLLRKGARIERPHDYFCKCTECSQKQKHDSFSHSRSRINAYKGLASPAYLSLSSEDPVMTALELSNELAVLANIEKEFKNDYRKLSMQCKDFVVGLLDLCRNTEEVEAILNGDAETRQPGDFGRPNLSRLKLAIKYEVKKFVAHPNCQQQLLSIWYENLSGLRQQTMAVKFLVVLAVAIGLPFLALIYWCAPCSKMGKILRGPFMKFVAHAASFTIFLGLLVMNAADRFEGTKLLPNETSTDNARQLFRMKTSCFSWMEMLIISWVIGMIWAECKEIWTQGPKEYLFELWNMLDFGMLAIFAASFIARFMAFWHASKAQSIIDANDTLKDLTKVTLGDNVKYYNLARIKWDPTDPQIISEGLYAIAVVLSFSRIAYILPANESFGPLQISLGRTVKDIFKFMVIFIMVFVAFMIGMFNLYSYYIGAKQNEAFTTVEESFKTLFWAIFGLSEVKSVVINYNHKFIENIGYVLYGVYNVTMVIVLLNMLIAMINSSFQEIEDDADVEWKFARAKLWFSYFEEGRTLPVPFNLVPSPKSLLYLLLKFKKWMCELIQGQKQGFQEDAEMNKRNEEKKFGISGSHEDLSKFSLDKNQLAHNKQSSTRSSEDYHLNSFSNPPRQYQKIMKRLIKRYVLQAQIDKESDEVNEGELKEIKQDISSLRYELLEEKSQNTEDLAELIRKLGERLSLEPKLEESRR

Take `CCCCn1c(SCC(=O)N2c3ccccc3Sc3ccccc32)nc2c1c(=O)n(C)c(=O)n2C`: the outcome in [1], in assay [2], in [5], in assay [6], in assay [7] and in assay [8] was inactive. In addition, the compound was classed as inactive in [9], in [10], in assay [11], in assay [12], in assay [13] and in assay [15]. Besides, the outcome in assay [16] was inactive. Moreover, the figures for the potentiation in assay [3], in assay [4] and in [14] were 8% (active), 97% (active) and 93.4% (active), respectively.
Consider `Cc1cc(C(C)(C)C)c(O)c(C)c1CC1=NCCN1`, for which the result in [1], in assay [2], in [3], in assay [5], in assay [6] and in assay [7] was inactive. Besides, the result in assay [8], in [9], in assay [10], in [11], in assay [12] and in assay [13] was inactive. Further, the outcome in [14], in [15] and in [16] was inactive. Besides, in assay [4], the potentiation was 14% (active).
As to `Cc1cccc(Cn2c(N3CCN(c4ccccc4)CC3)nc3c2c(=O)n(C)c(=O)n3C)c1`, the outcome in assay [1], in assay [2], in [3], in assay [5], in assay [6] and in [7] was inactive. Besides, the result in assay [8], in assay [9], in [10], in assay [11], in [12] and in [13] was inactive. Besides, the result in assay [15] and in [16] was inactive. The potentiation in assay [4] was 71% (active); in assay [14] it was 59.2% (active).
For the compound `Cc1cccc(/C=N/NC(=O)c2cccc(Cl)c2)n1`, the result in assay [1], in [2], in assay [3], in assay [5], in assay [6] and in [7] was inactive. Moreover, the outcome in [8], in assay [9], in assay [10], in [11], in assay [12] and in assay [13] was inactive. Further, the result in assay [15] and in [16] was inactive. Further, the potentiation was 79% (active) in [4] and 83.4% (active) in assay [14].
On to `CC(C)c1c(O)nc(SCCN(C)C)[nH]c1=O`, for which the result in assay [1], in assay [2], in [5], in [6], in assay [7] and in [8] was inactive. Also, the compound was classed as inactive in [9], in [10], in [11], in assay [12], in assay [13] and in assay [15]. The outcome in [16] was inactive. Further, the potentiation in [3] was 13% (active); in assay [4] it was 27% (active); in assay [14] it was 57.7% (active).
`O=C(NCc1ccccc1)C1=C[C@H](c2ccc(Br)cc2)C[C@H](OCc2ccc(CO)cc2)O1`: the result in assay [1], in [2], in [3], in assay [5], in assay [6] and in assay [7] was inactive. Further, the result in assay [8], in assay [9], in assay [10], in assay [11], in assay [12] and in [13] was inactive. The outcome in assay [15] and in assay [16] was inactive. Moreover, the potentiation in assay [4] is 35% (active); in assay [14], 97.6% (active).
In the case of `O=[N+]([O-])c1cc(C(F)(F)F)ccc1NC1CCN(Cc2ccccc2)C1` (stereo not drawn), the result in assay [1], in assay [2], in assay [3], in [4], in [5] and in assay [6] was inactive. The outcome in assay [7], in assay [8], in assay [9], in [10], in assay [11] and in assay [12] was inactive. For the same compound, the result in assay [13], in assay [15] and in [16] was inactive. Moreover, in [14], the potentiation was 23.9% (active).
With `CCCCCCn1c(N2CCN(c3ccccc3)CC2)nc2c1c(=O)n(C)c(=O)n2C`, the outcome in assay [1], in [2], in [5], in assay [6], in assay [7] and in assay [8] was inactive. In addition, the call in assay [9], in assay [10], in assay [11], in [12], in [13] and in [15] was inactive. Further, the outcome in [16] was inactive. In addition, the potentiation in [3] was 9% (active); in assay [4], 117% (active); in assay [14], 81% (active).
